Measurements published in ChEMBL document CHEMBL4513216, “Probing the Open Global Health Chemical Diversity Library for Multistage-Active Starting Points for Next-Generation Antimalarials” (ACS Infect Dis, 2020).
About 8,600 (12%) of roughly 69,000 compounds showed an effect of 50% or more. The entries come from a sample that favours strong results as a whole.

What follows are compounds tested on Plasmodium berghei (assay: Screen against P. berghei liver stage (PbLuc), transformed with Luciferase, at 10uM). Conditions: tested at 10 uM.
Type: functional, HepG2
`CC(=O)N1[C@H](CN(C)C)C[C@@H]2CN(C(=O)c3ccno3)CC[C@@H]21` was tested, and the INHIBITION was 17.4%. `CNC(=O)N1CC[C@@H]2CN(Cc3ccccc3)S(=O)(=O)[C@@H]2CC1` gave an INHIBITION of 23.1%. `CSCC(=O)N(C)Cc1noc(-c2ccccc2)n1` showed an INHIBITION of 55.9%. In the case of `CC(C)CO[C@@H]1CC[C@H]2[C@H]1OCCN2S(=O)(=O)C1CC1`, the INHIBITION is reported as 28.3%. Work on `O=C1COc2ccc(C(=O)NS(=O)(=O)c3ccccc3F)cc2N1` yielded an INHIBITION of 14.1%. For `Cc1cc(NCc2csc(C)n2)no1`, the INHIBITION was 29.4%. In the case of `Cc1nc(NC(=O)C(C)N(C)Cc2cccc(C#N)c2)sc1C` (stereo unspecified), the INHIBITION is reported as -24.7%. For `COCCCNC(=O)c1cc(C(C)C)nc(N2CCCCCC2)n1`, the INHIBITION was 37.5%. `c1ccc(-c2cnc(CNC3CCCN(c4cccnn4)C3)o2)cc1` (stereo unspecified) gave an INHIBITION of 51.2%. Work on `Cc1cc(C)cc(OCC(O)CN2CCN(c3nccs3)CC2)c1` (stereo unspecified) yielded an INHIBITION of 53.4%. `Cc1cc(C(=O)N2CCCCC2c2nc3cc(F)ccc3[nH]2)nn1C` (stereo unspecified) was tested, and the INHIBITION was 10.7%. `CCSc1cc(C(=O)NCc2ccc(C(=O)NC)cc2)ccn1` gave an INHIBITION of 76.5%. In the case of `CCn1c(C2CCNCC2)nn(CCCc2ccccc2)c1=O`, the INHIBITION is reported as 52.1%. With `Cn1ccnc1CN1CCN(CC(O)c2ccc(F)cc2)CC1` (stereo unspecified) the INHIBITION was -18%. Work on `Cc1ccc2[nH]c(CNC(=O)C3CC4(CCNCC4)CN3C)nc2c1C` (stereo unspecified) yielded an INHIBITION of 66.3%. `Cn1cc(NC(=O)N2CCN(Cc3cscn3)CC2)ccc1=O` was tested, and the INHIBITION was 48.3%. Compound `O=C(c1ccco1)N(CC(F)(F)F)C1CCCOC1` (stereo unspecified) has an INHIBITION of 9.16%. Work on `CCc1cc(C(=O)N2CCCC(c3cc(=O)nc4n3CCC4)C2)no1` (stereo unspecified) yielded an INHIBITION of -35.5%. `CCN1CCN(C(=O)c2cnc3c(cnn3C3CCCC3)c2)CC1` was tested, and the INHIBITION was 19.2%. For `CCn1cnnc1C1CCN(C(=O)c2c(C)oc(C)c2C)CC1`, the INHIBITION was 46.7%. `O=C(O)CC1CN(Cc2ccccc2)CCO1` (stereo unspecified) was tested, and the INHIBITION was 22.1%. `CCCc1cnc(C)nc1N1CCC(Cn2cc(CN(C)C)nn2)CC1` showed an INHIBITION of -16.1%. `COCC(=O)N1CCCn2c(CN3CCOCC3)nnc2C1` showed an INHIBITION of -2.46%. `CN1CCC(CCc2ccnc(NC(=O)c3ccccn3)c2)CC1` showed an INHIBITION of 67.45%. `Cn1nnc(NCc2ccccc2OCc2ccc(Cl)cc2)n1` gave an INHIBITION of 4.07%. `Cn1ccnc1CN1CCC2(CC1)COCCN(c1ncccn1)C2` showed an INHIBITION of 62.3%. In the case of `CC(C)NC(=O)N1CCc2c(CNc3ncccn3)cncc2C1`, the INHIBITION is reported as -41.4%. With `Cc1cccn2c(=O)cc(OC(=O)c3ccc(OC(C)C)cc3)nc12` the INHIBITION was -5.59%. `COCC(=O)N1CCC(c2noc3nc(C)cc(C(F)(F)F)c23)CC1` was tested, and the INHIBITION was 15.4%. In the case of `CC(C)(C)S(=O)(=O)CCNC(=O)c1ccc2ccccc2c1`, the INHIBITION is reported as -35.8%. Compound `CCc1cnc(C)nc1NCCC(=O)N1CCC(C)CC1` has an INHIBITION of -21.1%. `Cn1ccc(CN2CCCC23CCN(Cc2cccc(F)c2)CC3)n1` showed an INHIBITION of 56.6%. Work on `Cn1cc2c(n1)C(CNCc1ccco1)OCC2` (stereo unspecified) yielded an INHIBITION of 15.4%. Compound `CCS(=O)(=O)N1Cc2ncn(CC3CC3)c2C(COC)C1` (stereo unspecified) has an INHIBITION of 11.5%. Work on `CC(C)(C)CN1CCOC[C@H]1c1nc(-c2cccc(F)c2)c[nH]1` yielded an INHIBITION of 64.8%. Compound `CN(CCSc1ccccc1)C(=O)c1cn2c(n1)CNCC2` has an INHIBITION of 66.5%. For `Cn1ccnc1CN1CCC2(CC(=O)N(c3cncnc3)C2)C1` (stereo unspecified), the INHIBITION was 33.5%. `CS(=O)(=O)Cc1nc(CN2CC=C(c3ccccc3)CC2)cs1` showed an INHIBITION of 27.6%. `O=C1CNc2ncnc(N3CCN(Cc4ccccc4)CC3)c2N1` showed an INHIBITION of 30%. `CS(=O)(=O)c1ccc(CNC(=O)N2CCC(C(N)=O)CC2)cc1` showed an INHIBITION of -60.8%. Work on `COCc1cn(C2CCN(C(=O)Cc3ccsc3)CC2)nn1` yielded an INHIBITION of 34.8%. In the case of `CSC(C)C(=O)N1CCCN(c2ncccc2C#N)CC1` (stereo unspecified), the INHIBITION is reported as 1.78%. `c1ncn(Cc2cnc3n2CCN(Cc2ccsc2)CC3)n1` was tested, and the INHIBITION was 37%. In the case of `Cc1ccc(CN2CCn3c(CN(C)C(C)C)cnc3C2)s1`, the INHIBITION is reported as 7.53%. For `Cc1ccccc1C1(C(=O)NCCN2CCOCC2)CCOCC1`, the INHIBITION was -33.5%. Compound `CCCc1noc(-c2cn(CC(=O)N(CC)CC)nn2)n1` has an INHIBITION of -51.7%. Work on `Cc1cccc(C2CCN(S(=O)(=O)c3cn(C)cn3)CC2)n1` yielded an INHIBITION of -41.8%. For `CCc1nnc(Nc2cccc(C3CCCN(CC(C)(C)C)C3)n2)s1` (stereo unspecified), the INHIBITION was -34.6%. In the case of `Cc1nc(N2CCC(C(O)c3nccn3C)CC2)c2c(C)noc2n1` (stereo unspecified), the INHIBITION is reported as 52.2%. With `CC(NC(=O)c1ccnn1C)c1ccc(OCC2CC2)c(F)c1` (stereo unspecified) the INHIBITION was 68.2%. In the case of `O=c1[nH]cnc2[nH]c(N3CCOCC3)nc12`, the INHIBITION is reported as 31.8%. With `CC(CNC(=O)NCc1ccco1)N1CCc2sccc2C1` (stereo unspecified) the INHIBITION was -12.5%. `CCc1n[nH]c(C(=O)N2CCC3(CCCN(CCOC)C3=O)C2)c1C` (stereo unspecified) was tested, and the INHIBITION was 41.2%. In the case of `Cc1noc(CC2CCN(Cc3ccc(CCC(C)(C)O)cc3)CC2)n1`, the INHIBITION is reported as 40.2%. Work on `CC(NCc1cccc(S(=O)(=O)N(C)C)c1)c1cccnc1` (stereo unspecified) yielded an INHIBITION of 21.9%. Work on `Cc1cc(C(=O)N2C[C@H](C(C)C)[C@@H](N(C)C)C2)cs1` yielded an INHIBITION of 47.2%. `O=C(c1cnc(NCC2CCCO2)c(Cl)c1)N1CCCCC1` (stereo unspecified) was tested, and the INHIBITION was 32.2%. For `Cc1ccc(CNC(=O)N2CCCC(NS(C)(=O)=O)C2)cc1` (stereo unspecified), the INHIBITION was 9.64%. Compound `Cc1cc(C(=O)Nc2cc(C3CC3)n[nH]2)c2c(C)nn(C)c2n1` has an INHIBITION of 0.991%. `O=C(CN1CC(n2cccn2)C1)NCCc1ccc(F)cc1` gave an INHIBITION of -19.4%. Work on `Cc1nc2c(c(N[C@H](C(N)=O)C(C)C)n1)Cc1ccccc1OC2` yielded an INHIBITION of -19.8%. For `CCOCCN1CCN(CCC(=O)N2CCCCC2)CC1C` (stereo unspecified), the INHIBITION was -10.1%. `O=c1[nH]nc2c(S(=O)(=O)N3CCCCC3)cccn12` showed an INHIBITION of 51%. `Cn1cc(Br)c(=O)c(NS(=O)(=O)c2ccc(Cl)cc2)c1` showed an INHIBITION of -4.68%. For `CN1CCN(C(=O)c2cccn2C)Cc2cccnc21`, the INHIBITION was 16.4%. Compound `Cc1noc(CN(C)Cc2cnc(N3CCOCC3)nc2)n1` has an INHIBITION of 20.1%.
